According to PubChem BioAssay:
Where “and” joins values, the source holds several entries; their conditions need not be identical. Identical values can stand only once.

assay: HTB85 osteosarcoma cell growth inhibition, synergistic combos for chromothripsis tumors, BGB or cisplatin IC20 combos (AID 1671453); conditions: HTB85 osteosarcoma cells, drug combinations, single agent, at 5 µM, stronger effect = higher value;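 also: cells exposed for 96 hours before readout; 0% = vehicle DMSO and 100% = high DMSO killing control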

Compound | inhibition
COc1ccccc1S(=O)(=O)Nc1ccc2c(c1)CN(C)C(=O)N2 | 32.5%
Cc1cc(C#N)cc(C)c1Oc1nc(Nc2ccc(C#N)cc2)nc(N)c1Br | -5.74%
Nc1ncn(C2OC(CO)C(O)C2O)c(=O)n1 (stereo not drawn) | 30.1%
Cc1cc(C)c(Nc2ccnc(Nc3ccc(C#N)cc3)n2)c(C)c1 | 50.9%
COc1ccc(CC(N)C(=O)NC2C(CO)OC(n3cnc4c(N(C)C)ncnc43)C2O)cc1 (stereo not drawn) | 100%
O=c1ccn(C2OC(CO)C(O)C2O)c(=O)[nH]1 (stereo not drawn) | 13% and -28.4%
CC=C1NC(=O)C2CSSCCC=CC(CC(=O)NC(C(C)C)C(=O)N2)OC(=O)C(C(C)C)NC1=O (stereo not drawn) | 99.9%
CN(C)CC(=O)Nc1ccc2[nH]c(=O)c3ccccc3c2c1 | 1.63% and -7.42% and 3.8%
CC1OC(n2cc(F)c(=O)[nH]c2=O)C(O)C1O (stereo not drawn) | -22%
Nc1ccn(C2OC(CO)C(O)C2(F)F)c(=O)n1 (stereo not drawn) | 92.2% and 93.6% and 92.8%
Cc1cn(C2CC(N=[N+]=[N-])C(CO)O2)c(=O)[nH]c1=O (stereo not drawn) | -30.3% and -3.23%
CC(C=CC(=O)NO)=CC(C)C(=O)c1ccc(N(C)C)cc1 (stereo not drawn) | 99.9%
NC(=S)NN=Cc1ncccc1N | 84.1%
CC(C)(C#N)c1ccc(N2C(=O)OCc3cnc4ccc(-c5cnc6ccccc6c5)cc4c32)cc1 | -10.2%
CC1CN(c2c(F)c(N)c3c(=O)c(C(=O)O)cn(C4CC4)c3c2F)CC(C)N1 (stereo not drawn) | 7.58%
CCCCN(Cc1ccc(C(=O)NO)cc1)C(=O)Nc1ccccc1 | 64% and 41.2%
O=c1[nH]cnc2c1ncn2C1OC(CO)C(O)C1O (stereo not drawn) | -29.3% and -10.1%
Cc1cc(C=CC#N)cc(C)c1Nc1ccnc(Nc2ccc(C#N)cc2)n1 | 0.45%
